Growth inhibition data for 40 molecules are collected here from PubChem BioAssay (NCI).

This is part of a sample that, as a whole, favours compounds with a hit. Of some 79,000 tested, about 15% had one in any assay. Unmarked numbers belong to inactive results. Calls of active or inactive are those of the source. Cut-off read from the data, not from the text of the source: active = growth inhibition above about 70%; inactive = the rest.

The first test in a line: NCI Yeast Anticancer Drug Screen. Data for the bub3 strain (AID 167). The note with it: S. cerevisiae bub3 mutant strain, at 50.0 µM, hits give high values. The essentials: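 Mutant yeast screening strain plus compound; vehicle-treated cultures serve as the 0% inhibition reference.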
In the case of `CC(C)=Cc1ccccc1C1(C)C(c2ccccc2)=C1c1ccccc1`, the growth inhibition is -0.3%.

For the molecule `CC(=O)CCC(=O)c1ccoc1`, the growth inhibition is -9.55%.

As to `O=P(O)(O)c1ccccc1Oc1ccccc1`, the growth inhibition was 8.05%.

With `CCN(CC)N=Nc1ccc(S(N)(=O)=O)cc1`, the growth inhibition was -5.1%.

Turning to `CCCOc1ccc(C(=O)O)cc1`, the growth inhibition was -14.8%.

Consider `Cc1ccc(C(=S)NC(=O)Nc2ccccc2)cc1`, for which the growth inhibition is 45.8%.

Turning to `NCCCNCCCCNC(=O)C(O)NC(=O)CCCCCCN=C(N)N` (stereo not given), the growth inhibition is 3.4%.

Regarding `NC(Cc1cccnn1)C(=O)O` (stereo not given), the growth inhibition was -25.4%.

For the molecule `OCC1CC=CCC1` (stereo not given), the growth inhibition is -27.1%.

In the case of `COc1ccc(/C=C2\CCC(CCN(C)C)(C3=CCCC3)C2=O)cc1` (stereo not given), the growth inhibition was -14.4%.

As for `COC1OCCCO1`, the growth inhibition is -0.1%.

Consider `CSc1ncc(Br)c(Sc2nccn2C)n1`, for which the growth inhibition is -12%.

In the case of `CCC1CN2CCc3cc(OC)c(OC)cc3C2CC1CC1c2cc(OC)c(OC)cc2CCN1C(=O)C1CCCN1` (stereo not given), the growth inhibition is 7.65%.

As for `Clc1ccc(C2SCCS2)c(Cl)c1`, the growth inhibition was 33.8%.

As to `CC(=O)CC(=O)NN(C)C`, the growth inhibition was -36.4%.

In the case of `CC1CCC2(CC1)NN=c1s/c(=C\c3ccc(O)cc3)c(=O)n1N2` (stereo not given), the growth inhibition was -21.2%.

In the case of `COC(=O)/C=C/CCCC1CCCCC1`, the growth inhibition was -14.9%.

Take `CCOC(=O)C1=C(C(=O)c2ccccc2)C(c2ccc([N+](=O)[O-])cc2)C(C(=O)c2ccccc2)=C(C(=O)OCC)N1`: the growth inhibition was -10.9%.

As to `CCCCCCCCCCCCCCCCOP(=O)(O)OP(=O)(O)OCC1OC(n2ccc(N)nc2=O)CC1O` (stereo not given), the growth inhibition is 20.6%.

With `CN(C)CCCNc1nnc(NCCCN(C)C)c2[nH]cnc12`, the growth inhibition is 6.5%.

Take `Cc1ccc2ccccc2c1CSc1nc(N)nc2c1ncn2CC(C)C`: the growth inhibition is 12.9%.

As to `c1ccc(CCc2nc3ccccc3[nH]2)cc1`, the growth inhibition was -37.1%.

With `N#CSCc1ccc(CSC#N)c(Br)c1`, the growth inhibition was 10.4%.

Regarding `O=C(O)c1ccccc1Nc1nc2ccccc2o1`, the growth inhibition was 15.2%.

As for `OC(CNC1CC2CCC1C2)COc1cccc2ccccc12` (stereo not given), the growth inhibition is 51%.

With `[N-]=[N+]=Nc1cc(=O)n(-c2ccccc2)c(=O)n1-c1ccccc1`, the growth inhibition was 10.3%.

For the molecule `O=[N+]([O-])c1ccc(N=N/C(=N\Nc2ccccc2)c2nc3ccccc3[nH]2)c([N+](=O)[O-])c1`, the growth inhibition is -4.35%.

Regarding `Cc1cccc2nnc(CCCc3nnc4cccc(C)n34)n12`, the growth inhibition was -8.8%.

As to `COc1ccc(-c2cc(N3CCN(c4ccccc4)CC3)c(C#N)c(=O)o2)cc1`, the growth inhibition is -2.1%.

For the molecule `C=C1C(=O)OC2CCC(O)C12` (stereo not given), the growth inhibition is -1.2%.

Turning to `CCOC(=O)CCCOc1ccccc1`, the growth inhibition is 16.1%.

Consider `CCN(CC)CCOc1cccc(Oc2ccccc2)c1`, for which the growth inhibition was 53%.

Turning to `CC12CCC(O)CC1=CCC1C2CCC2(C)C1CCC21SCCS1` (stereo not given), the growth inhibition is 13.8%.

In the case of `NC1=NC(=O)C(CC(=O)Nc2ccc([N+](=O)[O-])cc2[N+](=O)[O-])S1` (stereo not given), the growth inhibition was 2%.

As to `CCOC(=O)CNC(=O)C(Cc1cnc[nH]1)NC(=O)OCc1ccccc1` (stereo not given), the growth inhibition is -6.7%.

`OC(CC1CCCCN1)c1cc2c(Cl)cc(Cl)cc2c2cc(C(F)(F)F)ccc12` (stereo not given): the growth inhibition was 98.8% (active).

Regarding `O=C1c2ccccc2C(=O)c2nc3ccc(Cl)cc3cc21`, the growth inhibition was -12.5%.

Consider `Cc1cc(Cl)ccc1N1C(=O)C(=O)C(c2nc3ccccc3s2)/C(=N\NC(=O)c2ccccc2O)C1=O` (stereo not given), for which the growth inhibition was -15.2%.

On to `COc1cc2cc3c4ccc(OC)c(OC)c4cc[n+]3c(C)c2cc1OC` (tested in a mixture with another compound), for which the growth inhibition was 98.2% (active).

As to `Cc1cc2c(=O)[nH]cnc2[nH]1`, the growth inhibition is 13.8%.

The nature of the next test: NCI Yeast Anticancer Drug Screen. Data for the mlh1 rad18 strain (AID 175). The note with it: S. cerevisiae mlh1 rad18 strain growth inhibition; at 50.0 µM; hits give high values. An outline of the steps:
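Genetically defined yeast (DNA repair-deficient) exposed to compounds; growth inhibition determined relative to vehicle.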
Consider `CC(C)=Cc1ccccc1C1(C)C(c2ccccc2)=C1c1ccccc1`, for which the growth inhibition is -3.6%.

As to `CC(=O)CCC(=O)c1ccoc1`, the growth inhibition was 9.25%.

For `O=P(O)(O)c1ccccc1Oc1ccccc1`, the growth inhibition is 6.95%.

On to `CCN(CC)N=Nc1ccc(S(N)(=O)=O)cc1`, for which the growth inhibition is 14.6%.

Consider `CCCOc1ccc(C(=O)O)cc1`, for which the growth inhibition is 4.15%.

On to `Cc1ccc(C(=S)NC(=O)Nc2ccccc2)cc1`, for which the growth inhibition was 1.45%.

Take `NCCCNCCCCNC(=O)C(O)NC(=O)CCCCCCN=C(N)N` (stereo not given): the growth inhibition was -1.6%.

In the case of `NC(Cc1cccnn1)C(=O)O` (stereo not given), the growth inhibition is -5.25%.

Turning to `OCC1CC=CCC1` (stereo not given), the growth inhibition was 11.6%.

As to `COc1ccc(/C=C2\CCC(CCN(C)C)(C3=CCCC3)C2=O)cc1` (stereo not given), the growth inhibition is 9.4%.

Turning to `COC1OCCCO1`, the growth inhibition is -12.5%.

Turning to `CSc1ncc(Br)c(Sc2nccn2C)n1`, the growth inhibition was 2.85%.

For `CCC1CN2CCc3cc(OC)c(OC)cc3C2CC1CC1c2cc(OC)c(OC)cc2CCN1C(=O)C1CCCN1` (stereo not given), the growth inhibition is -3.4%.

`Clc1ccc(C2SCCS2)c(Cl)c1`: the growth inhibition is 38.5%.

Consider `CC(=O)CC(=O)NN(C)C`, for which the growth inhibition is 9.85%.

On to `CC1CCC2(CC1)NN=c1s/c(=C\c3ccc(O)cc3)c(=O)n1N2` (stereo not given), for which the growth inhibition is -19.9%.

With `COC(=O)/C=C/CCCC1CCCCC1`, the growth inhibition was -13.9%.

For the molecule `CCOC(=O)C1=C(C(=O)c2ccccc2)C(c2ccc([N+](=O)[O-])cc2)C(C(=O)c2ccccc2)=C(C(=O)OCC)N1`, the growth inhibition was 7.5%.

Regarding `CCCCCCCCCCCCCCCCOP(=O)(O)OP(=O)(O)OCC1OC(n2ccc(N)nc2=O)CC1O` (stereo not given), the growth inhibition was 12.7%.

Take `CN(C)CCCNc1nnc(NCCCN(C)C)c2[nH]cnc12`: the growth inhibition is -4.35%.

As for `Cc1ccc2ccccc2c1CSc1nc(N)nc2c1ncn2CC(C)C`, the growth inhibition was 46.5%.

For the molecule `c1ccc(CCc2nc3ccccc3[nH]2)cc1`, the growth inhibition was -10.9%.

Consider `N#CSCc1ccc(CSC#N)c(Br)c1`, for which the growth inhibition was 43.4%.

Consider `O=C(O)c1ccccc1Nc1nc2ccccc2o1`, for which the growth inhibition was 0.25%.

On to `OC(CNC1CC2CCC1C2)COc1cccc2ccccc12` (stereo not given), for which the growth inhibition was 82.4% (active).

As to `[N-]=[N+]=Nc1cc(=O)n(-c2ccccc2)c(=O)n1-c1ccccc1`, the growth inhibition is 32.2%.

`O=[N+]([O-])c1ccc(N=N/C(=N\Nc2ccccc2)c2nc3ccccc3[nH]2)c([N+](=O)[O-])c1`: the growth inhibition was 15.2%.

As to `Cc1cccc2nnc(CCCc3nnc4cccc(C)n34)n12`, the growth inhibition is -6.3%.

With `COc1ccc(-c2cc(N3CCN(c4ccccc4)CC3)c(C#N)c(=O)o2)cc1`, the growth inhibition is 12.1%.

`C=C1C(=O)OC2CCC(O)C12` (stereo not given): the growth inhibition is 11.7%.

`CCOC(=O)CCCOc1ccccc1`: the growth inhibition is 19.7%.

Take `CCN(CC)CCOc1cccc(Oc2ccccc2)c1`: the growth inhibition is 84% (active).

Regarding `CC12CCC(O)CC1=CCC1C2CCC2(C)C1CCC21SCCS1` (stereo not given), the growth inhibition was 13%.

On to `NC1=NC(=O)C(CC(=O)Nc2ccc([N+](=O)[O-])cc2[N+](=O)[O-])S1` (stereo not given), for which the growth inhibition was -8.55%.

With `CCOC(=O)CNC(=O)C(Cc1cnc[nH]1)NC(=O)OCc1ccccc1` (stereo not given), the growth inhibition is -3.7%.

On to `OC(CC1CCCCN1)c1cc2c(Cl)cc(Cl)cc2c2cc(C(F)(F)F)ccc12` (stereo not given), for which the growth inhibition is 52%.

As for `O=C1c2ccccc2C(=O)c2nc3ccc(Cl)cc3cc21`, the growth inhibition is -10.8%.

With `Cc1cc(Cl)ccc1N1C(=O)C(=O)C(c2nc3ccccc3s2)/C(=N\NC(=O)c2ccccc2O)C1=O` (stereo not given), the growth inhibition was -14.9%.

For `COc1cc2cc3c4ccc(OC)c(OC)c4cc[n+]3c(C)c2cc1OC` (tested in a mixture with another compound), the growth inhibition is 98% (active).

Regarding `Cc1cc2c(=O)[nH]cnc2[nH]1`, the growth inhibition was -1.15%.
